What all share (conditions): mRNA level, 48 h; actives raise or lower the signal
Read-out in assay [1]: Cytochrome P450 (CYP1A1), CYP1A1 (gene 1543)
As to the kind of experiment: LTEA_HepaRG_CYP1A1: Life Technologies and Expression Analysis (LTEA) Assay for Cytochrome P450 (CYP1A1) using HepaRG (AID 2283454). The method, boiled down:
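Differentiated human HepaRG cells, after 48 h plating, exposed in duplicate for 48 h in serum-free induction medium to 8 half-log concentrations up to 100 uM in 0.5% DMSO. CYP1A1 mRNA by qRT-PCR, normalized to ACTB/GAPDH/POLR2A; bidirectional fit versus DMSO.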

Read-out in assay [2]: CFLAR gene, CFLAR (gene 8837)
As to the kind of experiment: LTEA_HepaRG_CFLAR: Life Technologies and Expression Analysis (LTEA) Assay for CFLAR gene using HepaRG (AID 2283455). The method, boiled down:
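HepaRG, 48 h exposure, 8-pt conc-response (100 uM top, half-log), 0.5% DMSO vehicle, duplicates. CFLAR expression by qRT-PCR; ACTB/GAPDH/POLR2A normalization; gain or loss fit vs DMSO baseline.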

Read-out in assay [3]: Forkhead box O1 (FOXO1), FOXO1 (gene 2308)
As to the kind of experiment: LTEA_HepaRG_FOXO1: Life Technologies and Expression Analysis (LTEA) Assay for Forkhead box O1 (FOXO1) using HepaRG (AID 2283456). A digest of the protocol:
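Readout is FOXO1 transcript level by multiplexed qRT-PCR against three housekeeping genes, curve-fitted in both directions relative to 0.5% DMSO vehicle. Human HepaRG cultures received chemicals for 48 h, up to 100 uM in half-log steps.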

Read-out in assay [4]: growth arrest and DNA damage 45 (GADD45A), GADD45A (gene 1647)
Put plainly: LTEA_HepaRG_GADD45A: Life Technologies and Expression Analysis (LTEA) Assay for growth arrest and DNA damage 45 (GADD45A) using HepaRG (AID 2283458). The method, boiled down:
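Differentiated HepaRG cells were exposed in duplicate for 48 h in serum-free induction medium to 8-point half-log concentrations up to 100 uM in 0.5% DMSO. GADD45A mRNA was measured by TaqMan qRT-PCR, normalized to ACTB, GAPDH and POLR2A, with bidirectional fitting versus DMSO.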

Read-out in assay [5]: Forkhead box O3 (FOXO3), FOXO3 (gene 2309)
Put plainly: LTEA_HepaRG_FOXO3: Life Technologies and Expression Analysis (LTEA) Assay for Forkhead box O3 (FOXO3) using HepaRG (AID 2283459). A digest of the protocol: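 HepaRG, 48 h post-dose; 8 conc., half-log from 100 uM, 0.5% DMSO, duplicates; serum-free induction medium. Readout: FOXO3 mRNA, TaqMan qRT-PCR, housekeeping-normalized. Bidirectional curve fit vs DMSO baseline.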

Read-out in assay [6]: ABC Transporter (ABCC3), ABCC3 (gene 8714)
Put plainly: LTEA_HepaRG_ABCC3: Life Technologies and Expression Analysis (LTEA) Assay for ABC Transporter (ABCC3) using HepaRG (AID 2283462). A digest of the protocol: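 Differentiated human HepaRG cells exposed 48 h in serum-free induction medium, 0.5% DMSO vehicle, 8-point half-log series to 100 uM in duplicate. ABCC3 mRNA by qRT-PCR, normalised to ACTB, GAPDH, POLR2A; bidirectional fit vs DMSO.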

Read-out in assay [7]: ABC Transporter (ABCB11), ABCB11 (gene 8647)
As to the kind of experiment: LTEA_HepaRG_ABCB11: Life Technologies and Expression Analysis (LTEA) Assay for ABC Transporter (ABCB11) using HepaRG (AID 2283463). A digest of the protocol: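 ABCB11 transcript levels are read by Fluidigm TaqMan qRT-PCR after 48 h chemical treatment of human HepaRG cells. Concentrations span 100 uM downward in half-log steps with 0.5% DMSO; gain or loss is fitted against DMSO controls.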

Read-out in assay [8]: ABC Transporter (ABCC2), ABCC2 (gene 1244)
As to the kind of experiment: LTEA_HepaRG_ABCC2: Life Technologies and Expression Analysis (LTEA) Assay for ABC Transporter (ABCC2) using HepaRG (AID 2283464). A digest of the protocol:
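Differentiated HepaRG cells in serum-free induction medium exposed 48 h to eight half-log concentrations up to 100 uM, 0.5% DMSO, in duplicate. ABCC2 mRNA measured by qRT-PCR (TaqMan, Fluidigm), normalized to ACTB, GAPDH and POLR2A. Fitted in both directions against DMSO.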

Read-out in assay [9]: Broad substrate specificity ATP-binding cassette transporter ABCG2 (Homo sapiens) (UniProt Q9UNQ0)
Put plainly: LTEA_HepaRG_ABCG2: Life Technologies and Expression Analysis (LTEA) Assay for ABC Transporter (ABCG2) using HepaRG (AID 2283465). The method, boiled down: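 Read-out is ABCG2 mRNA induction or loss quantified by qRT-PCR after 48 h chemical treatment of human HepaRG cells, normalized to three housekeeping genes. Concentrations reached 100 uM top in half-log steps; fitting was bidirectional against 0.5% DMSO.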

Read-out in assay [10]: ATP-citrate lyase (ACLY), ACLY (gene 47)
As to the kind of experiment: LTEA_HepaRG_ACLY: Life Technologies and Expression Analysis (LTEA) Assay for ATP-citrate lyase (ACLY) using HepaRG (AID 2283466). The method, boiled down: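 HepaRG, 48 h exposure, 8-pt half-log dilutions (top 100 uM), 0.5% DMSO. Readout: ACLY mRNA, TaqMan qRT-PCR, housekeeping-normalized (ACTB/GAPDH/POLR2A). Bidirectional curve fit vs DMSO.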

Read-out in assay [11]: Alkaline Phosphatase, Placental (ALPP) gene, ALPP (gene 250)
As to the kind of experiment: LTEA_HepaRG_ALPP: Life Technologies and Expression Analysis (LTEA) Assay for Alkaline Phosphatase, Placental (ALPP) gene using HepaRG (AID 2283468). A digest of the protocol:
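HepaRG cells plated 48 h, then exposed in duplicate for 48 h in serum-free induction medium to 8-point half-log series from 100 uM in 0.5% DMSO. ALPP mRNA by TaqMan qRT-PCR, normalized to ACTB/GAPDH/POLR2A; bidirectional fit versus DMSO.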

Read-out in assay [12]: Bcl-2 (BAD) gene, BAD (gene 572)
As to the kind of experiment: LTEA_HepaRG_BAD: Life Technologies and Expression Analysis (LTEA) Assay for Bcl-2 (BAD) gene using HepaRG (AID 2283469). The method, boiled down: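 BAD transcript change, measured by qRT-PCR against three housekeeping genes and fitted in both directions relative to 0.5% DMSO, after 48 h chemical treatment of human HepaRG liver cells at concentrations up to 100 uM.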

Read-out in assay [13]: Alpha-fetoprotein (AFP) gene, AFP (gene 174)
As to the kind of experiment: LTEA_HepaRG_AFP: Life Technologies and Expression Analysis (LTEA) Assay for Alpha-fetoprotein (AFP) gene using HepaRG (AID 2283472). A digest of the protocol: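 Human HepaRG cells plated 48 h, then switched to serum-free induction medium and exposed in duplicate for 48 h to 8-point half-log series from 100 uM in 0.5% DMSO. AFP mRNA by qRT-PCR, normalized to ACTB, GAPDH, POLR2A; bidirectional fit versus DMSO.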

Read-out in assay [14]: growth arrest and DNA damage 45 (GADD45B), GADD45B (gene 4616)
As to the kind of experiment: LTEA_HepaRG_GADD45B: Life Technologies and Expression Analysis (LTEA) Assay for growth arrest and DNA damage 45 (GADD45B) using HepaRG (AID 2283461). A digest of the protocol:
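Differentiated human HepaRG cells in serum-free induction medium exposed 48 h in duplicate to eight concentrations, top 100 uM, half-log steps, 0.5% DMSO. GADD45B mRNA by TaqMan qRT-PCR, normalized to ACTB, GAPDH, POLR2A; bidirectional fit versus DMSO.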

Read-out in assay [15]: ABC Transporter (ABCB1), ABCB1 (gene 5243)
Put plainly: LTEA_HepaRG_ABCB1: Life Technologies and Expression Analysis (LTEA) Assay for ABC Transporter (ABCB1) using HepaRG (AID 2283460). A digest of the protocol: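 Expression of ABCB1 was quantified by qRT-PCR against three housekeeping genes after human HepaRG cultures received test chemicals for 48 hours. Concentrations spanned eight half-log steps topping at 100 uM in 0.5% DMSO; gain or loss of signal was fitted relative to vehicle.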

Read-out in assay [16]: Peroxisomal acyl-coenzyme A oxidase 1 (ACOX1) gene, ACOX1 (gene 51)
As to the kind of experiment: LTEA_HepaRG_ACOX1: Life Technologies and Expression Analysis (LTEA) Assay for Peroxisomal acyl-coenzyme A oxidase 1 (ACOX1) gene using HepaRG (AID 2283467). A digest of the protocol: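 Measured by qRT-PCR against three housekeeping genes: ACOX1 transcript change in human HepaRG cells after 48 h dosing. Concentrations ran up to 100 uM in half-log steps. Curves were fitted bidirectionally relative to 0.5% DMSO.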

Read-out in assay [17]: Bcl-2 (BAX) gene, BAX (gene 581)
Put plainly: LTEA_HepaRG_BAX: Life Technologies and Expression Analysis (LTEA) Assay for Bcl-2 (BAX) gene using HepaRG (AID 2283470). A digest of the protocol: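 Differentiated human HepaRG cells, plated 48 h then switched to serum-free induction medium, were exposed 48 h to 8 half-log concentrations up to 100 uM in 0.5% DMSO; BAX mRNA measured by qRT-PCR, normalized to ACTB, GAPDH, POLR2A.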

Read-out in assay [18]: adenosine kinase (ADK) gene, ADK (gene 132)
As to the kind of experiment: LTEA_HepaRG_ADK: Life Technologies and Expression Analysis (LTEA) Assay for adenosine kinase (ADK) gene using HepaRG (AID 2283471). The method, boiled down: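 ADK expression quantified by qRT-PCR, normalised to three housekeeping genes, after 48 h exposure of HepaRG cells to eight concentrations (top 100 uM, half-log steps, duplicate, 0.5% DMSO). Up- or down-regulation fitted relative to vehicle.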

Molecules are shown by their SMILES. Active and inactive are the calls of the source. The calls were made as follows: active = hit-call score of the fitted dose curve at least 0.9, where 1 is the maximum; inactive = score below 0.9.

Sequence of Broad substrate specificity ATP-binding cassette transporter ABCG2 (Homo sapiens) (Q9UNQ0 whole entry, looked up): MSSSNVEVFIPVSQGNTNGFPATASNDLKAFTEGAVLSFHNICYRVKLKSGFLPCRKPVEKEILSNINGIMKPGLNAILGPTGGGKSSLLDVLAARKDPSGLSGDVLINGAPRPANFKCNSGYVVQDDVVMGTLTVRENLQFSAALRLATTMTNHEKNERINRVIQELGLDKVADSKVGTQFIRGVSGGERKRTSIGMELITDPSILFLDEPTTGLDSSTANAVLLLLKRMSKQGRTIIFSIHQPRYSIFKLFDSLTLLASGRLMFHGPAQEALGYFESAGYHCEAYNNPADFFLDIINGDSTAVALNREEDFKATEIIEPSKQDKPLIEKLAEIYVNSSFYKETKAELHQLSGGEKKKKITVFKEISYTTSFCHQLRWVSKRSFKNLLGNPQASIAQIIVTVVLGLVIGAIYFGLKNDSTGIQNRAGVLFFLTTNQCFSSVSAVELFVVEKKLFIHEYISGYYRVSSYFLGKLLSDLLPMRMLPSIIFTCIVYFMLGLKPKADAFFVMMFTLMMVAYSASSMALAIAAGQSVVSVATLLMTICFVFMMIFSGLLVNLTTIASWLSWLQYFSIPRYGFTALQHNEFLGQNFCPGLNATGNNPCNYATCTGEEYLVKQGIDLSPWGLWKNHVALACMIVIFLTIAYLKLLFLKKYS

As a reminder, the AC50 is the concentration at which the activity in the assay is half-maximal. Turning to `C=CCc1ccc2c(c1)OCO2`, in assay [1], the AC50 was 50 µM (active). In addition, the call in assay [2], in assay [3], in assay [4], in [5], in assay [6] and in assay [7] was inactive. Moreover, the compound was classed as inactive in [8], in [9], in [10], in [11], in assay [12] and in assay [13].
As for `COP(=S)(OC)SCN1C(=O)c2ccccc2C1=O`, the AC50 in assay [1] was 30.9 µM (active). Besides, the result in assay [2], in assay [3], in assay [4], in assay [5], in [14] and in [6] was inactive. In addition, the outcome in [7], in assay [8], in assay [9], in assay [10], in assay [11] and in assay [12] was inactive. For the same compound, in assay [13], the compound was classed as inactive.
Turning to `CN(C)c1ccccc1`, in assay [1], the AC50 is 63.3 µM (active). Moreover, the call in assay [2], in [3], in assay [4], in assay [5], in [15] and in [6] was inactive. The outcome in [7], in assay [8], in [9], in assay [10], in assay [16] and in assay [11] was inactive. Further, the outcome in [12], in assay [17] and in assay [13] was inactive.
Consider `CO[C@@H]1[C@H](OC(=O)NC(=O)CCl)CC[C@]2(CO2)[C@H]1[C@@]1(C)O[C@@H]1CC=C(C)C`, for which the AC50 is 16 µM (active) in [1] and 0.286 µM (active) in assay [7]. Also, the outcome in [2], in [3], in assay [4], in assay [5], in assay [6] and in assay [8] was inactive. The call in [9], in assay [10], in assay [16], in assay [11], in [12] and in assay [13] was inactive.
`CCCCCOC(=O)c1ccccc1C(=O)OCCCCC`: the AC50 in [1] is 18 µM (active). For the same compound, the result in assay [2], in assay [3], in assay [4], in [5], in [14] and in assay [6] was inactive. Besides, the result in [7], in assay [8], in assay [9], in assay [10], in assay [16] and in assay [11] was inactive. The compound was called inactive in [12], in assay [18] and in [13].
Take `CC(C)COC(=O)c1ccccc1C(=O)OCC(C)C`: in [1], the AC50 was 59.1 µM (active). For the same compound, the call in assay [2], in assay [3], in assay [4], in [5], in [15] and in assay [6] was inactive. For the same compound, the compound was classed as inactive in [7], in [8], in assay [9], in assay [10], in assay [11] and in assay [12]. For the same compound, in assay [13], the compound was called inactive.

These data come from PubChem BioAssay (EPA / NIEHS).
